Where “and” joins values, the source holds several entries; their conditions need not be identical. Identical values can stand only once. The panel holds about 83,000 compounds, 20% with a hit somewhere; the sample as a whole holds those more often.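 Percent growth is the endpoint: 0 to 100 indicates growth inhibition (40 means 60% inhibition), 0 means no net growth, and negative values indicate cell death.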 Calls of active or inactive are those of the source. Rule for the calls: active = growth percent below 10; inactive = the rest.

This test has as its system NCI-H460 lung. Nature of the test: NCI-60 one-dose screen, 48 h (100 = growth as untreated, 0 = no growth, -100 = all killed). The following applies: 10 µM unless noted.
As to `COc1cc2c(c(OC)c1OC)-c1ccc(OC)c(=O)cc1[C@@H](NC(C)=O)CC2`, the growth is 4.46% (active) and 1.09% (active) and 2.92% (active).
The result for `CN1CCN(c2ccc3nc(-c4c(N)c5c(F)cccc5[nH]c4=O)[nH]c3c2)CC1` reads 6.56% (active) and 7.99% (active).
With `NC(=S)NN=C1CCC(C2CCCCC2)CC1` (stereo not drawn), the growth was 106% (inactive) and 108% (inactive).
The figure for `c1ccc2cc(C[n+]3ccn(Cc4ccc5ccccc5n4)c3)ccc2c1` is 11.1% (inactive) and 35.8% (inactive).
The figure for `CN(C)CCC(=O)c1ccc(Cl)cc1` is 113% (inactive) and 114% (inactive).
The figure for `Fc1ccccc1Nc1n[nH]c(=S)s1` is 109% (inactive).
In the case of `CCOc1ccc2cc(-c3nn(CC4CCN(C)CC4)c4ncnc(N)c34)ccc2c1`, the growth is 96.1% (inactive) and 69.6% (inactive).
The figure for `CC[N+](CC)(CC(=O)Nc1c(C)cccc1C)Cc1ccccc1` is 100% (inactive) and 101% (inactive); for `CC1=CCC2CC1C2(C)C` (stereo not drawn) it is 106% (inactive) and 102% (inactive).
The result for `CC1(C)[C@@H](OC(=O)CCC(=O)O)CC[C@]2(C)[C@H]3C(=O)C=C4[C@@H]5C[C@@](C)(C(=O)O)CC[C@]5(C)CC[C@@]4(C)[C@]3(C)CC[C@@H]12` reads 103% (inactive) and -35.3% (active); that for `CCC(O)c1ccccc1` (stereo not drawn), 106% (inactive) and 104% (inactive).
As for `CN(Cc1ccccc1)Cc1ccccc1`, the growth was 110% (inactive).
For `COc1ccc(-c2ncnc3c2ncn3C/C=C/CCl)cc1`, the growth was 67.5% (inactive) and 97.1% (inactive).

For the origin of these results see PubChem BioAssay (NCI).
